Measured values as given in ChEMBL document CHEMBL3988442, “University of Dundee, Small-Polar-MMV Screening Library” (2021).
The whole screen tested about 48,000 compounds, of which about 13,000 (27%) showed an effect of 50% or more. Some of the results follow.

Test system: Wolbachia pipientis
Assay: Anti-Wolbachia Cell-Based Screen
Format: functional
Set-up: scale not given: in the data most compounds retested in dose-response had high values
Details: 5 µM

SMILES | Percent Effect [%]
CCn1nc(CNC(=O)C2CC(=O)N(C3CCCC3)C2)c2ccccc21 (stereo not given) | -24.02
CCC(CO)N(Cc1ccccn1)Cc1ccc(-c2ccn[nH]2)s1 (stereo not given) | 0.2436
O=C(Cn1cccnc1=O)NC(Cc1ccsc1)c1cccnc1 (stereo not given) | 105
CC(NC(=O)CCc1cccc(OC2CCCC2)c1)c1nncn1C (stereo not given) | -2.207
Cc1nc2c(c(=O)n1C)CN(C(=O)C1CCCN(C(=O)N(C)C)C1)C2 (stereo not given) | 1.11
CNC(=O)CCNC(=O)Nc1cccc(Cl)c1SC(F)F | -9.606
Oc1cc(CCC2CCCCN2)cc(-c2cccnc2)c1 (stereo not given) | 13.71
CCCC(=O)Nc1ccc(CC(=O)N(CC)CC2CCCCO2)cc1 (stereo not given) | -7.616
CN(C)S(=O)(=O)CCNc1ncc2c(n1)CCN2c1ccccc1 | -5.162
NC(=O)NC(CC(=O)N1CCc2sccc2C1)c1ccccc1F (stereo not given) | 105.1
CS(=O)(=O)N1CCOCC2(CN(Cc3ccsc3)CCO2)C1.O=C(O)C(F)(F)F (stereo not given) | -5.064
Cc1cccc(O[C@H]2COCCN(C3CCOCC3)C2)n1 | -0.8542
Cc1ccc(NC(=O)C2CCCN2C(=O)C2CC2)nc1 (stereo not given) | 4.832
O=C(NCCc1cscn1)c1coc(CN2CCOCC2)c1 | -2.273
COC[C@]1(O)CCN(C(=O)c2ccc(CN(C)C)o2)CC1(C)C | -8.345
CN(c1cccnc1N1CCCC1)S(=O)(=O)c1cnn(C)c1 | 8.889
CCn1c(CN(C)C(C)CSC)nc2c(F)cccc21 (stereo not given) | -3.593
CNC(=O)C1CCC(NC(=O)c2cc(C3CC3)n(C(C)(C)C)n2)CC1 (stereo not given) | 117.3
CCCNC(=O)CNC(=O)CCc1ccccc1Br | 0.9662
COc1ccc(Br)c(C(=O)N2CCCC(c3nc(C)no3)C2)c1 (stereo not given) | -8.45
CCc1ccsc1C(=O)N1CCN(C(=O)c2ccc(C)o2)CC1 | -4.902
CN1C(=O)CC(C(=O)O)C12CCN(Cc1ccc(Cl)c(Cl)c1)CC2 (stereo not given) | -9.214

SMILES | Percent Effect [%]
NC(=O)NCC1CCCCN1C(=O)c1ccc(Br)s1 (stereo not given) | 13.78
Nc1cc(-c2cc(O)cc(C(=O)O)c2)c2cc[nH]c2n1 | -2.921
O=C(NCCN1CCNC1=O)c1cnc(-c2cccnc2)nc1 | 91.56
Cc1cc(C)cc(C(=O)NCc2ncnn2C)c1 | -13.46
CN1C(=O)[C@H]2CC[C@@H]1CN(C(=O)c1sccc1S(N)(=O)=O)C2 | 0.6963
CN(C)Cc1nc2c(o1)CN(C(=O)NCc1cccc(F)c1)C2.O=C(O)C(F)(F)F | -9.503
CC(C)c1cc2c(O)nc(CSCC(=O)NCc3ccccn3)nc2s1 | -13.17
N#Cc1cccc(C(=O)N2CCn3c(Cn4cncn4)cnc3C2)c1 | 83.01
O=C(c1ccsc1)N1CCc2c(CN3CCCC3)n[nH]c2C1 | -0.6462
CCC(CC)C(CNC(=O)Nc1cnn(CCOC)c1)N(C)C (stereo not given) | -1.824
CC(=O)N1CCCN(C(=O)c2cnc(OC(C)C)c(Cl)c2)CC1 | -53.74
CC(=O)Nc1ccc(Cl)c(C(=O)N(C)C(C)c2ccncn2)c1 (stereo not given) | 19.4
CCC(C(=O)NCc1ccn(-c2ccc(F)cc2)n1)N1CCCC1=O (stereo not given) | 13.5
COCC1CN(c2ccc(Cl)cc2C#N)CCO1 (stereo not given) | -47.15
Cc1ccc(CNC(C)(C)c2noc(C(C)(C)C)n2)o1 | 107.5
O=C(C1CCS(=O)(=O)CC1)N1C[C@H]2CC[C@@H]1CN(Cc1ccccc1)C2 | -12.98
COc1cc(CCO)c(OC)c2c1OCO2 | -4.361
O=C(Nc1ccc(F)cc1)C1CCc2ccccc2N1 (stereo not given) | 3.241
Cc1cc2n(n1)CC(CNCCNC(=O)c1ccc(F)cc1)CN2 (stereo not given) | -2.749
CC(=O)N1CCC(n2nccc2-c2cnc(N)nc2)CC1 | 106.3
CS(=O)(=O)c1ccc(NCc2ccc(F)cc2)cn1 | -13.54
Cc1cc(C)c(CNC(=O)NCC(O)c2cccc(F)c2)c(=O)[nH]1 (stereo not given) | 0.6677

SMILES | Percent Effect [%]
CN(Cc1ccc(Cl)s1)C(=O)Nc1ccc(N(C)C)nc1 | 10.16
COc1cccc(-c2cc(NCc3cscn3)n(C)n2)c1 | -6.796
Cc1nn(C)cc1CN1CCCCCC1c1ccccc1Cl (stereo not given) | 134.4
COCc1cc(N(C)Cc2cc(C(C)(C)C)n[nH]2)ncn1 | -4.66
COCCCC1CCCCN1C(=O)c1ccc(SCCO)cc1 (stereo not given) | -1.649
Cc1[nH]ncc1CCCNC(=O)Nc1ccc2c(c1)OC1(CCCC1)O2 | -12.99
CCN1CCC(c2nc3ccc(NC4CCC4)cn3n2)CC1.O=C(O)C(F)(F)F | 79.67
CCN1CCN(C(=O)c2cnc3c(cnn3C3CCCC3)c2)CC1 | 83.11
Cc1ccc2nc(C)cc(C(=O)NC(C)c3nnn[nH]3)c2c1 (stereo not given) | -5.758
CCS(=O)(=O)CCNC1CCN(c2nc3ccc(Cl)cc3s2)CC1 | -46.95
O=C(O)C1(Cc2cc(-c3ccc(F)cc3)no2)CCOCC1 | 104.3
CCNc1ncc(C(=O)N(C)Cc2nc3cc(Cl)ccc3[nH]2)cn1 | 4.323
COc1ncccc1CNC(=O)NC1CCCOc2ccccc21 (stereo not given) | 119.2
COC(=O)[C@@H](NC(=O)Nc1ccc(C(C)=O)cc1)C(C)C | 115.5
Cc1nn(C)cc1CN1CCN(CC2(c3ccccc3)CC2)CC1 | 110.9
Cc1cc2c(c(-c3cncc(C(=O)N4CCCC4)n3)c1)OC(CN)C2 (stereo not given) | 3.308
c1ccc(CN2CCC(NCCc3ccc4c(c3)CCO4)CC2)nc1 | 2.392
Cc1cccc(CNC(=O)c2cccnc2N)c1 | 165.4
COCCCNC(=O)NCc1ccc(C)cc1 | 9.073
O=C(c1ncncc1Cl)N1CCC2(CCCC2)CC1 | -11.62
CCOC(=O)N1CCN(c2nc(N3CCCC3)c3ccccc3n2)CC1 | -6.467
